From ChEMBL document CHEMBL4513216, “Probing the Open Global Health Chemical Diversity Library for Multistage-Active Starting Points for Next-Generation Antimalarials” (ACS Infect Dis, 2020)
Out of some 69,000 compounds screened, about 8,600 (12%) showed an effect of 50% or more. The sample as a whole holds a higher share of strong results than the screen did.

system: Plasmodium berghei; experiment: Screen against P. berghei liver stage (PbLuc), transformed with Luciferase, at 10uM; type: functional, HepG2; settings: tested at 10 uM

Point of comparison: `Cc1cc(F)cc(S(=O)(=O)Nc2noc(C)n2)c1`, INHIBITION 31.5%. Against it:
- Cc1ccc(Cl)cc1NCc1nc2n(n1)CCCCC2 — lower, 25.1%
- COc1cccc(COCC(=O)N2CCN(S(C)(=O)=O)CC2)c1 — lower, 28.74%
- CN(C)C(=O)CN1CCC2(C1)CN(CC1CCOC1)C2 (stereo unspecified) — lower, 8.31%
- CC(C)=CCN1CCN(C(=O)c2cc(C)n[nH]2)[C@H]2CS(=O)(=O)C[C@H]21 — lower, -6.67%
- Cc1ccc(CN2CCC3(CC2)CCN(C(=O)c2cccn2C)C3)cc1 — lower, 6.27%
- COCCOC(=O)N1CCN2C[C@@H](CO)[C@H](c3ccccc3)[C@H]2C1 — lower, -8.8%
- Cc1ncc(-c2ccnc(N3CCCCCC3)n2)c(-c2cccnc2)n1 — lower, 12.7%
- CN1CCCN(c2nccc(-c3c[nH]nc3-c3ccncc3)n2)CC1 — higher, 42.6%
- c1cncc(-c2nc(C3CC3)ncc2-c2ccnc(N3CCCC3)n2)c1 — higher, 51.5%
- Cc1ncc(-c2ccnc(N3CCN(C)CC3)n2)c(-c2cccnc2)n1 — lower, 21.9%
- c1cc(-c2n[nH]cc2-c2ccnc(N3CCCCCC3)n2)ccn1 — higher, 50.1%
- c1cc(-c2n[nH]cc2-c2ccnc(N3CCCC3)n2)ccn1 — higher, 33.7%
- Cc1nc(CN(C)C2CCN(Cc3nc(C4CC4)no3)C2)no1 (stereo unspecified) — higher, 40.9%
- COc1ccc(-c2cc(N)on2)cc1 — lower, -3.34%
- Cc1nc(CNC(=O)NCC2(C)CCCc3ccccc32)no1 (stereo unspecified) — lower, -21.9%
- CC(CNC(=O)N1CCN(Cc2ccon2)CC1)N(C)C1CC1 (stereo unspecified) — lower, 4.62%
- CNC(=O)[C@@]12CCC3(CCN(S(C)(=O)=O)CC3)[C@@H]1CN(C(C)=O)C2 — higher, 40.1%
- CC(=O)N1CCCC(c2ccc3sc(N)nc3n2)C1 (stereo unspecified) — lower, 26.3%
- O=C(CC1CC1)N1CCN(Cc2ccncc2)c2ncccc2C1 — lower, -45.8%
- CCc1nc(NS(=O)(=O)c2ccc(F)cc2C)no1 — lower, -3.16%
- CC(C)(C)c1nc(NS(=O)(=O)c2ccc(F)cc2)no1 — higher, 51.6%
- CC(C)c1nc(NS(=O)(=O)c2ccccc2Cl)no1 — lower, 2.61%
- Cc1nc(NS(=O)(=O)c2ccc(F)c(Br)c2)no1 — lower, 10.6%
- Cn1ncnc1NS(=O)(=O)c1ccc(F)cc1 — lower, -3.59%
- CCc1nc(NS(=O)(=O)c2cc(C)ccc2F)no1 — lower, -7.9%
- Cc1nc(NS(=O)(=O)c2ccc(C)c(Br)c2)no1 — higher, 68.3%
- Cc1nc(NS(=O)(=O)c2cc(C)c(Br)cc2C)no1 — higher, 49.4%
- CC(C)(C)c1nc(NS(=O)(=O)c2ccccc2F)no1 — higher, 82.2%
- CCc1nc(NS(=O)(=O)c2ccc(F)cc2Cl)no1 — higher, 56.1%
- CCc1nc(NS(=O)(=O)c2ccc(C)cc2Cl)no1 — lower, 4.74%
- CSCC(C)(O)CNS(=O)(=O)c1ccc(F)cc1 (stereo unspecified) — lower, 12.3%
- NC1(CNC(=O)c2cc3ccccc3[nH]2)CCCC1 — lower, -8.28%
- Cc1ncccc1Oc1ncnc(N2CCC(O)(CO)CC2)c1C — lower, -6.03%
- COCCn1cc2c(n1)C(CNCc1cccc(OC)c1)OCC2 (stereo unspecified) — lower, 17.4%
- O=C(Nc1cnccn1)[C@@H]1COC[C@H]2CN(C3CCC3)C[C@H]21 — lower, 24.9%
- O=C(Cc1ccsc1)N1Cc2nc(CN3CCCCC3)oc2C1 — the same, 31.5%
- CCc1nc(C2CCCN2CCC(=O)N2CCc3ccccc32)no1 (stereo unspecified) — higher, 46.2%
- CC(C)(C)c1nc(NS(=O)(=O)c2cccc(F)c2)no1 — higher, 82.2%
- CCc1nc(NS(=O)(=O)c2cccc(F)c2C)no1 — higher, 39.7%
- Cc1nc(NS(=O)(=O)c2cccc(F)c2C)no1 — higher, 74.5%
- Cc1c(F)cccc1S(=O)(=O)Nc1noc(C(C)C)n1 — lower, 10.2%
- CCc1nc(NS(=O)(=O)c2cc(C)cc(F)c2)no1 — higher, 40.9%
- Cc1cc(N(Cc2cccs2)C2CC2)n2nc(C(F)(F)F)nc2n1 — lower, 26.6%
- CC(C)n1cnnc1SCCN(C)c1ccccc1 — lower, -34.8%
- COCCNc1ccc(CC2CCNC2)cn1 (stereo unspecified) — lower, -26.2%
- CCCN(CC(=O)N(C)C)C(=O)c1ccc(-c2nc(C)cs2)cc1 — lower, 18.9%
- COc1cc(CNC(=O)c2cc(S(C)(=O)=O)ccc2C)ccn1 — lower, 1.51%
- Cc1nn(C)c(N2CCOCC2)c1CNCc1ccnc(N(C)C)c1 — higher, 38.7%
- Cc1nn(C)c(N2CCOCC2)c1CNCc1ccc(N(C)C)nc1 — higher, 51.1%
- Cc1nn(C)c(N2CCOCC2)c1CNCc1cccnc1 — higher, 32.2%
- Cc1ccc(N2CCCc3sc(C(=O)NCCC#N)nc32)nn1 — higher, 35.8%
- CCC(CN1CCOCC1)NC(=O)Cc1c(C)[nH]c2cc(C)cc(C)c12 (stereo unspecified) — lower, 6.32%
- CN(C)CCCNC(=O)c1nnsc1-c1ccccc1 — lower, 15.9%
- O=C(NCc1cccs1)c1[nH]nc2c1CS(=O)(=O)CC2 — lower, -22.3%
- CC(C)(C)n1ncc2c1NC(=O)CC2c1cccc(O)c1 (stereo unspecified) — lower, -5.22%
- O=C1CC(c2ccc3c(c2)OCO3)c2cnn(C3CCCC3)c2N1 (stereo unspecified) — higher, 87.9%
- Cc1n[nH]c2c1C(c1ccc3c(c1)OCO3)SCC(=O)N2 (stereo unspecified) — lower, 9.32%
- O=C1CC(c2ccsc2)c2cnn(C3CCCC3)c2N1 (stereo unspecified) — lower, 6.09%
- O=C1CC(c2ccccc2)c2cnn(C3CCCC3)c2N1 (stereo unspecified) — higher, 68%
- O=C1CC(c2ccc3c(c2)OCO3)c2cn[nH]c2N1 (stereo unspecified) — lower, 6%
- O=C1CC(c2ccc3c(c2)OCO3)c2c(n3ccsc3nc2=O)N1 (stereo unspecified) — lower, 5.85%
- Cc1nn(C2CCCC2)c2c1C(c1ccc3c(c1)OCO3)SCC(=O)N2 (stereo unspecified) — higher, 61.6%
- CC(C)(C)n1ncc2c1NC(=O)CC2c1cccc(F)c1 (stereo unspecified) — higher, 89.4%
- CC(C)(C)n1ncc2c1NC(=O)CC2c1ccccc1 (stereo unspecified) — lower, 5.65%
- O=C1CC(c2cccs2)c2cnn(C3CCCC3)c2N1 (stereo unspecified) — lower, 14.4%
- O=C1CSC(c2ccc3c(c2)OCO3)c2cnn(C3CCCCC3)c2N1 (stereo unspecified) — higher, 38.9%
- O=C1CC2(CCCCN2C(=O)c2ccncc2)CN1CC1CC1 (stereo unspecified) — lower, 23.5%
- CCc1sc(C(=O)NC2CC2)cc1C — higher, 38%
- Cc1cc(N(C)C)nc(C2COCCN2Cc2nccn2C)n1 (stereo unspecified) — lower, 20.6%
- Cc1ccc(NC2CCN(C(=O)c3c(C)oc(C)c3C)CC2)nn1 — lower, 9.365%
- COc1ccccc1COCC(O)CN1CC(n2cccn2)C1 (stereo unspecified) — lower, 19.85%
- N#Cc1ccc(C2CC(=O)Nc3c2cnn3C2CCCC2)cc1 (stereo unspecified) — lower, -11.1%
- O=C1CC(c2ccc(F)cc2)c2cnn(C3CCCC3)c2N1 (stereo unspecified) — higher, 70.2%
- COc1ccc(C2CC(=O)Nc3c2cnn3C2CCCC2)cc1 (stereo unspecified) — lower, -9.67%
- Cc1nnc(CN(C)CC(=O)NC(C)(C)c2ccc(F)cc2)n1C — lower, 10.1%
- Fc1cccc(Cl)c1CNCc1ccccn1 — lower, 10.7%
- CCCN1CCN(C(=O)c2cnccn2)[C@H]2CS(=O)(=O)C[C@H]21 — higher, 51.8%
- Cc1ncc(CN2CCN(C(=O)N(C)C)[C@@H]3CS(=O)(=O)C[C@@H]32)cn1 — higher, 31.6%
- CCCN1CCN(C(=O)c2ccc3ccccc3n2)[C@H]2CS(=O)(=O)C[C@H]21 — lower, -15.1%
- Cc1ncc(CN2CCN(C(=O)C3CCC3)[C@@H]3CS(=O)(=O)C[C@@H]32)cn1 — lower, 14.8%
- CCC(=O)N1CCN(Cc2cnc(C)nc2)[C@H]2CS(=O)(=O)C[C@H]21 — higher, 53.1%
- O=C(c1cnccn1)N1CCC(CN2CCOCC2)CC1 — lower, 30%
- CCCN1CCN(C(=O)c2ccc(Cl)cn2)[C@H]2CS(=O)(=O)C[C@H]21 — higher, 37.6%
- CCCN1CCN(C(=O)c2cccc(C)n2)[C@H]2CS(=O)(=O)C[C@H]21 — lower, 21.2%
- CCCN1CCN(C(=O)c2cc3ccccc3cn2)[C@H]2CS(=O)(=O)C[C@H]21 — higher, 43.9%
- CC1COCCN1C(=O)c1cnccn1 (stereo unspecified) — higher, 53.5%
- Cc1cnc(C(=O)N2CCOCC2C)cn1 (stereo unspecified) — higher, 33.7%
- CCCN1CCN(C(=O)c2cc[nH]n2)[C@H]2CS(=O)(=O)C[C@H]21 — higher, 53.9%
- CC(C)c1nccn1-c1nccnc1C1CCCN1Cc1ccccc1 (stereo unspecified) — lower, 28.5%
- O=C(NCCCNC(=O)c1ccc(F)cc1F)c1cccc(O)c1 — lower, -2.61%
- CC(Cn1ccnc1)NC(=O)N1CCN(Cc2ccncc2)CC1 (stereo unspecified) — lower, 13.03%
- CC(C)c1ocnc1C(=O)Nc1cccc(Cn2ccccc2=O)c1 — lower, 26.5%
- Cc1nn(C)c(N(C)C)c1CNCc1ccccc1Cn1ccnc1 — lower, 27.6%
- CC(=O)Nc1nc(C2CCCN(C(=O)CN(C)C)C2)cs1 (stereo unspecified) — lower, 8.72%
- CC(NS(=O)(=O)CCc1ccccn1)c1ccccc1Br (stereo unspecified) — lower, -9.35%
- CCC(=O)c1ccc(OCC(=O)N(C)C(C)c2ccon2)cc1 (stereo unspecified) — lower, 20.6%
- CC1=N[C@@]2(CC[C@@H]3CN(Cc4ccccc4F)C[C@@H]32)C(=O)N1C — lower, 19.8%
- CNC(=O)[C@@H]1CCO[C@@H]2CCN(Cc3ccsc3)C[C@H]21 — lower, 31.1%
- CCN1CCOC(CNCc2cnc(N(CC)CC)s2)C1 (stereo unspecified) — lower, -81.1%
- Cc1nc(C(=O)N2CCN(S(C)(=O)=O)[C@@H]3CS(=O)(=O)C[C@@H]32)cs1 — higher, 39.8%
- CCCN1CCN(C(=O)c2cnc(C)nc2)[C@H]2CS(=O)(=O)C[C@H]21 — lower, 2.15%
- CCCN1CCN(C(=O)c2cncnc2C)[C@H]2CS(=O)(=O)C[C@H]21 — higher, 51.2%
- CCCN1CCN(C(=O)c2cnccc2C)[C@H]2CS(=O)(=O)C[C@H]21 — lower, 19.4%
- Cc1nc(C(=O)N2CCN(C(=O)N(C)C)[C@@H]3CS(=O)(=O)C[C@@H]32)cs1 — higher, 57.8%
- Cc1nc(C(=O)N2CCN(C(=O)C3CCC3)[C@@H]3CS(=O)(=O)C[C@@H]32)cs1 — higher, 33.1%
